In PubChem BioAssay (NCATS):
Results filed as inconclusive are left out. A call without a number means that no potency is given here. Activity calls are given as the source filed them. Calls follow the shape of the dose curve; as a rule, active = well fitted curve in the direction sought with a large enough effect; inconclusive = small, poorly fitted or top-dose-only effect, or another doubt; inactive = no such curve, though single readings can be large; an effect the other way counts as inactive or inconclusive.

Key:
[1] = qHTS assay for measurement of the activity of small molecule inhibitors on Zika virus induced Caspase-3 activity in human astrocytoma cells (AID 1224859)
Procedure, shortened: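 SNB-19 astrocytoma cells, 250/well, pretreated 1 h with compounds, then Zika virus at 2 FFU/cell for 6 h at 37 C; Caspase-Glo 3/7 luminescence after 30 min; percent inhibition normalised to uninfected and infected controls.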

[2] = qHTS assay for measurement of the activity of small molecule inhibitors on Zika virus induced Caspase-3 activity in human iPSC derived neural progenitor cells (hNPCs) (AID 1224857); also: nearly all actives have a fitted effect of over 65% in size
Procedure, shortened: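 Human iPSC-derived neural progenitor cells pretreated 1 hr with compounds, then infected with Zika virus (2 FFU/cell) for 6 hours at 37 C. Caspase-3/7 measured by Caspase-Glo luminescence; % inhibition calculated from induction scaled to uninfected (0%) and infected (100%) wells.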

[3] = qHTS assay to identify small molecule inhibitors of chordoma cells - UCH-1 (AID 1259355); also: nearly all actives have a fitted effect of over 55% in size; also: potency is read from the fitted curve at half-maximal effect; series mostly up to about 46 µM
Procedure, shortened: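 800 cells/well, overnight attach; compounds pinned at 15 concs, then auranofin/camptothecin/doxorubicin/rubitecan/topotecan combo added; 48hr 37 C, 5% CO2; CellTiter-Glo, 30min RT, luminescence.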

[4] = qHTS assay to identify small molecule inhibitors of chordoma cells - UCH-2 (AID 1259356); also: potency is read from the fitted curve at half-maximal effect

CC(C)Oc1cccc(NC(=O)c2ccccc2C(F)(F)F)c1
Potency [1]: inactive

COC(C)(C)CCCC(C)C/C=C/C(C)=C/C(=O)OC(C)C (stereo not given)
Potency [2]: inactive | Potency [1]: inactive | Potency [3]: inactive | Potency [4]: inactive

O=C(O)COc1ccccc1
Potency [2]: inactive | Potency [1]: inactive | Potency [3]: inactive | Potency [4]: inactive

NC(=O)CN1CC(O)CC1=O (stereo not given)
Potency [2]: inactive | Potency [1]: inactive | Potency [3]: inactive | Potency [4]: inactive

CCOP(=O)(NC(C)C)Oc1ccc(SC)c(C)c1 (stereo not given)
Potency [1]: inactive

O=C(O)C(Cl)Cl
Potency [2]: inactive | Potency [1]: inactive | Potency [3]: inactive | Potency [4]: inactive

NC(N)=NOCCC(N)C(=O)O (stereo not given)
Potency [1]: inactive

CC[N+]1(CCOC(=O)C(O)(c2ccccc2)c2ccccc2)CCCCC1
Potency [1]: inactive | Potency [3]: inactive | Potency [4]: inactive

COc1nn(CSP(=S)(OC)OC)c(=O)s1
Potency [1]: inactive

CCCCOC(=O)c1ccccc1C(=O)OCc1ccccc1
Potency [1]: inactive

O=S(=O)(c1ccc(Cl)cc1)c1ccc(Cl)cc1
Potency [1]: inactive

O=[N+]([O-])c1c2ccccc2cc2ccccc12
Potency [1]: inactive

C[N+](C)(C)CC(=O)O
Potency [2]: inactive | Potency [3]: inactive | Potency [4]: inactive

NC(=NCCC[C@H](N)C(=O)O)N[N+](=O)[O-]
Potency [1]: inactive

CC(C)NCC(O)c1ccc([N+](=O)[O-])cc1 (stereo not given)
Potency [1]: inactive

O=C(O)CCCOc1ccc(Cl)cc1Cl
Potency [1]: inactive

O=[N+]([O-])/N=C1\NCCN1Cc1ccc(Cl)nc1
Potency [2]: inactive | Potency [1]: inactive | Potency [4]: inactive

CC(C)NC(C)Cc1ccc(I)cc1 (stereo not given)
Potency [1]: inactive | Potency [3]: inactive | Potency [4]: inactive

O=[N+]([O-])c1cc([N+](=O)[O-])c2ccccc2c1
Potency [1]: inactive

CC(=O)[O][Hg][c]1ccccc1
Potency [2]: inactive | Potency [3]: 7.08 µM (active) | Potency [4]: 2.59 µM (active)

S=C(SSC(=S)N1CCCCC1)N1CCCCC1
Potency [1]: inactive

C[C@]12N[C@H](Cc3ccccc31)c1ccccc12
Potency [2]: inactive | Potency [1]: inactive | Potency [3]: inactive | Potency [4]: inactive

CS(=O)(=O)c1ccc(C(=O)C2C(=O)CCCC2=O)c([N+](=O)[O-])c1
Potency [1]: inactive

CCCCCCCCCCCCCCCC[N+](C)(C)C
Potency [2]: inactive | Potency [1]: inactive | Potency [4]: inactive

Cc1cc(O)ccc1Cl
Potency [2]: inactive | Potency [1]: inactive | Potency [3]: inactive | Potency [4]: inactive

COC(=O)c1cncn1C(C)c1ccccc1 (stereo not given)
Potency [2]: inactive | Potency [1]: inactive | Potency [3]: inactive | Potency [4]: inactive

CCCCCCCCCC(CC)c1ccc(S(=O)(=O)O)cc1 (stereo not given)
Potency [1]: inactive | Potency [3]: inactive | Potency [4]: inactive

O=C(Cc1ccc(Cl)c(Cl)c1)N1CCCCC1CN1CCCC1 (stereo not given)
Potency [1]: inactive

NC(CP(=O)(O)O)C(=O)O (stereo not given)
Potency [1]: inactive

CCCN1CCO[C@@H]2c3cc(O)ccc3OC[C@H]21
Potency [1]: inactive
